Compound activity (PubChem)
HP1b chromo inh – inhibitors of HP1-beta chromodomain binding to methylated histone tails; AlphaScreen HP1-beta / biotin-H3K9me3 peptide binding; Potency, µM (titrated, usually from 114 µM), inactives show at the top dose activity change, negative = inhibition, most hits filed as inhibitors; actives 0.56% (n = 390,000); AID 540317; also: nearly all actives have a fitted effect of over 70% in size
Target sequence (P83916 whole entry, looked up): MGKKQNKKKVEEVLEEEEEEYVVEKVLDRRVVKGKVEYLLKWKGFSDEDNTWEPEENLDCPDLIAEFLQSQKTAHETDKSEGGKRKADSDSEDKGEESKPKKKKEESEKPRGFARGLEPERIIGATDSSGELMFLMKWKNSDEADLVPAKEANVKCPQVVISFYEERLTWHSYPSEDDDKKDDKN
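Compound inhibition of the preformed complex between 50 nM HP1-beta and 50 nM biotinylated H3K9me3 peptide was read by AlphaScreen. Buffer was PBS pH 7.4 with 0.01% Tween-20. Incubations ran 30 min at room temperature, with 10 ug/mL donor/acceptor beads.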
JMJD2A Tudor – blocks the human JMJD2A Tudor domain; AID 504339; actives 4.4% (n = 390,000); O75164; AlphaScreen JMJD2A-Tudor / H3K4me3 peptide binding; Potency, µM (top dose mostly 114 µM), without a hit: at the top dose activity change, negative = inhibition, hits mostly inhibitors; also: % is scaled to controls: 0 for no effect and ±100 for the full control effect; nearly all actives have a fitted effect of over 50% in size
G9a block – blocks human histone lysine methyltransferase G9a; Q96KQ7; G9a H3K9 monomethylation, AlphaScreen, 2 h; Potency, µM (series often up to 102 µM), for inactives: at the highest dose activity, negative = inhibition, hits mostly inhibitors; actives 8.8% (n = 350,000); AID 504332; also: % is scaled to controls: 0 for no effect and ±100 for the full control effect; nearly all actives have a fitted effect of over 75% in size
Target sequence (Q96KQ7 913-1193 limits assumed): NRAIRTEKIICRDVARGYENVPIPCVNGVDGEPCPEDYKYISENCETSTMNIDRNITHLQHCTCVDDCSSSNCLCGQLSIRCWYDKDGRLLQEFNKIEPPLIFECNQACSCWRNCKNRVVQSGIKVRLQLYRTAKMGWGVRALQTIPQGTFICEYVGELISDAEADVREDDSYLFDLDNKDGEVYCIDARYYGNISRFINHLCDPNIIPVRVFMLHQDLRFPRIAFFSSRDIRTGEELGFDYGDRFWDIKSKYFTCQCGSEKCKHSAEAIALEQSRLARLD
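Quantitative HTS format: methyltransferase activity on a biotin-tagged H3K9 peptide is measured by AlphaScreen, using a rabbit anti-monomethyl-H3K9 antibody with streptavidin donor and anti-IgG acceptor beads. Final levels are 20 nM enzyme, 500 nM peptide, 20 uM SAM; 2 h RT.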
BAZ2B inh – BAZ2B (human) inhibition; actives 4.4% (n = 360,000); AlphaScreen BAZ2B-H3K14Ac peptide displacement; AID 504333; Potency, µM (series often up to 114 µM), for inactives: at the top dose activity change, negative = inhibition, most hits filed as inhibitors; also: % is scaled to controls: 0 for no effect and ±100 for the full control effect; nearly all actives have a fitted effect of over 60% in size
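AlphaScreen displacement of biotin-H3(5-23)K14Ac peptide (50 nM final) from BAZ2B (50 nM final) in PBS pH 7.4, 0.01% Tween-20; complex preformed 30 min RT, then compounds (top 110 uM) 30 min RT, beads 20 min dark.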
L3MBTL1 inh – inhibitors of human L3MBTL1; AlphaScreen L3MBTL1–H3K9me1 peptide binding; actives 0.66% (n = 230,000); Q9Y468; Potency, µM (highest dose often 57.1 µM), inactives show at the top dose activity, negative = inhibition, hits mostly inhibitors; also: % is scaled to controls: 0 for no effect and ±100 for the full control effect; nearly all actives have a fitted effect of over 60% in size
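Displacement of a biotinylated histone H3(1-15) peptide monomethylated at Lys9 (75 nM) from L3MBTL1 (50 nM) was measured by AlphaScreen after a 30 min room-temperature compound incubation; cefsulodin titration served as intraplate control.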
* = called active by the depositor; [ ] = dose if it differs, or a comment. Only some compounds are listed: those with a hit (about 11% of all), similar ones and a draw of the others. Calls follow the shape of the dose curve; as a rule, active = well fitted inhibition curve with a large enough effect; inconclusive = small, poorly fitted or top-dose-only effect; inactive = no such curve, though single readings can be large or run the other way. Potency is read from the fitted curve at half-maximal effect.

Results for COc1ccc(Cl)cc1NC(=O)c1c(NCc2ccc(C)o2)sc2c1CCCC2 ?
HP1b chromo inh: -3.0%; JMJD2A Tudor: inconclusive; G9a block: inconclusive; BAZ2B inh: inconclusive

Results for CCCc1cnc2c(c1SCC(=O)N1CCC(C)CC1)c(=O)n(C)c(=O)n2C ?
HP1b chromo inh: 33.2%; JMJD2A Tudor: -8.8%; G9a block: 4.0%[59 µM]; BAZ2B inh: -7.5%

Results for CN1CCN(c2oc(-c3ccccc3Cl)nc2S(=O)(=O)c2ccccc2)CC1 ?
HP1b chromo inh: inconclusive; JMJD2A Tudor: inconclusive; G9a block: inconclusive; BAZ2B inh: -32.4%

Results for CCOc1cc(C2CC(=O)Nc3c2c(=O)nc(SCc2cccc(Cl)c2)n3C)ccc1O (stereo unspecified) ?
HP1b chromo inh: 30.9%; JMJD2A Tudor: -18.2%; G9a block: -5.0%[59 µM]; BAZ2B inh: inconclusive

How did OCCNc1nc(-c2cccnc2)nc2ccccc12 do in these assays?
HP1b chromo inh: 24.7%; JMJD2A Tudor: -5.2%; G9a block: 6.6%; BAZ2B inh: -19.3%; L3MBTL1 inh: 1.2%

What do the screens show for `COC(=O)C1CCN(C(=O)COC(=O)c2ccc3[nH]c4c(c3c2)CCCC4)CC1`?
HP1b chromo inh: inconclusive; JMJD2A Tudor: inconclusive; G9a block: 50.1µM*; BAZ2B inh: inconclusive; L3MBTL1 inh: -6.7%

Results for C=CCCC(=O)Nc1nc(C)c(-c2csc(Nc3cc(OC)ccc3OC)n2)s1 ?
HP1b chromo inh: inconclusive; JMJD2A Tudor: 35.5µM*; G9a block: 10µM*; BAZ2B inh: 50.1µM*; L3MBTL1 inh: -24.7%

How did O=C(Nc1c(F)cc(F)cc1Br)c1cc(S(=O)(=O)N2CCN(c3ccccn3)CC2)ccc1F do in these assays?
HP1b chromo inh: 27.8%; JMJD2A Tudor: inconclusive; G9a block: 50.1µM*; BAZ2B inh: inconclusive; L3MBTL1 inh: -1.0%

What do the screens show for `O=C1C=CC(=Nc2ccc(F)cc2)O1`?
HP1b chromo inh: 22.4µM*; JMJD2A Tudor: 44.7µM*

What do the screens show for `CCOc1ccc(NC(=O)Nc2c(C)n(C)n(-c3ccccc3)c2=O)cc1`?
HP1b chromo inh: 37.4%; JMJD2A Tudor: 9.4%; G9a block: 4.6%[2.33 µM]; BAZ2B inh: 11.9%

How did NS(=O)(=O)c1ccc2nc(NC(=O)Nc3ccc(F)cc3)sc2c1 do in these assays?
HP1b chromo inh: 2.6%; JMJD2A Tudor: -15.8%; G9a block: 50.1µM*; BAZ2B inh: 1.1%

Results for COc1ccccc1/C=C\C=N\n1c(-c2ccc(Cl)cc2Cl)n[nH]c1=S ?
HP1b chromo inh: inconclusive; JMJD2A Tudor: inconclusive; G9a block: 6.31µM*; BAZ2B inh: inconclusive; L3MBTL1 inh: -5.2%

How did Cc1ccc(C(=O)OCC2OC3OC(C)(C)OC3C2O)cc1 (stereo unspecified) do in these assays?
HP1b chromo inh: 35.9%; JMJD2A Tudor: 5.2%; G9a block: 15.7%; BAZ2B inh: 11.7%; L3MBTL1 inh: 3.0%

Results for CC(C)c1cc(/C=C(\C#N)C(=O)NCCCc2ccccc2)cc(C(C)C)c1O ?
G9a block: 9.8%[59 µM]

How did CCCCC1CCc2[nH]nc(C(=O)O)c2C1 (stereo unspecified) do in these assays?
HP1b chromo inh: 26.2%; JMJD2A Tudor: -26.6%; G9a block: 15.7%[2.33 µM]; BAZ2B inh: inconclusive; L3MBTL1 inh: 0.5%

Results for O=C(NC(=S)NNC(=O)c1ccc(Cl)cc1Cl)c1cccnc1 ?
HP1b chromo inh: -13.3%; JMJD2A Tudor: 44.7µM*; G9a block: 2.24µM*; BAZ2B inh: 5.0%; L3MBTL1 inh: 12.1%

How did CCN(CC)CCN(C(=O)CCS(=O)(=O)c1ccccc1)c1nc2cc(C)cc(C)c2s1 do in these assays?
HP1b chromo inh: 50.8%; JMJD2A Tudor: -22.1%; G9a block: 35.5µM*; BAZ2B inh: -15.2%

How did Cc1cc(NC(=O)C2CC(=O)N(c3cccc(Cl)c3)C2)no1 (stereo unspecified) do in these assays?
HP1b chromo inh: 39.0%; JMJD2A Tudor: -2.1%; G9a block: -2.1%[59 µM]; BAZ2B inh: -1.2%

What do the screens show for `CCOC(=O)c1c(-c2ccc(-c3ccccc3)cc2)csc1NC(=O)CNCCN(C)C`?
HP1b chromo inh: -14.4%[57 µM]; JMJD2A Tudor: 35.5µM*; G9a block: 50.1µM*; BAZ2B inh: inconclusive

What do the screens show for `N#Cc1c(Nc2ccccc2C(F)(F)F)s[nH]c1=O`?
HP1b chromo inh: 24.4%; JMJD2A Tudor: -13.2%; G9a block: 14.1µM*; BAZ2B inh: -10.7%; L3MBTL1 inh: -3.0%

How did CC(=O)c1ccc(-n2c(CCC(=O)O)ccc2-c2ccccc2)cc1 do in these assays?
HP1b chromo inh: 6.8%; JMJD2A Tudor: -7.0%; G9a block: -13.6%[2.33 µM]; BAZ2B inh: -19.6%

What do the screens show for `O=[N+]([O-])c1ccc(C=NNc2ccccc2)cc1`?
HP1b chromo inh: inconclusive; JMJD2A Tudor: 25.1µM*

What do the screens show for `Cc1ccc(-n2ncc(C(=O)NCCCN3CCCCC3)c2C2CCN(C(=O)OC(C)(C)C)CC2)cc1`?
HP1b chromo inh: 24.4%; JMJD2A Tudor: -18.8%; G9a block: -4.9%[59 µM]; BAZ2B inh: 6.8%[57.1 µM]

What do the screens show for `Cc1cc(C(=O)N2CCCC(N3CCN(c4cccc(C(F)(F)F)c4)CC3)C2)c(C)o1` (stereo unspecified)?
HP1b chromo inh: 12.8%; JMJD2A Tudor: -19.2%; G9a block: 79.4µM*; BAZ2B inh: -38.2%

What do the screens show for `COc1ccccc1-c1nc(C#N)c(N2CCN(C(c3ccccc3)c3ccccc3)CC2)o1`?
HP1b chromo inh: -23.8%; JMJD2A Tudor: -27.1%; G9a block: 4.5%[2.33 µM]; BAZ2B inh: inconclusive

Results for Cc1cccc(CSc2nc(-c3cccc(C)c3)nc3c2Cc2c(CO)cnc(C)c2O3)c1 ?
HP1b chromo inh: 25.8%; JMJD2A Tudor: -14.3%; G9a block: -7.6%[59 µM]; BAZ2B inh: -22.1%

Results for Cc1cccc(OCCN2CCOCC2)c1C ?
HP1b chromo inh: 36.2%; JMJD2A Tudor: -3.0%; G9a block: inconclusive; BAZ2B inh: -16.4%

How did CNCCCCOc1ccccc1-c1ccccc1 do in these assays?
HP1b chromo inh: inconclusive; JMJD2A Tudor: 0.631µM*; G9a block: inconclusive; BAZ2B inh: 56.2µM*; L3MBTL1 inh: -17.0%

How did O=C(/C=C/c1ccccc1)Nc1ccc(Cl)cn1 do in these assays?
HP1b chromo inh: 21.2%; JMJD2A Tudor: 6.7%; BAZ2B inh: -2.2%; L3MBTL1 inh: 8.0%

How did O=C(O)CN1C(=O)/C(=C\c2cc([N+](=O)[O-])ccc2OCc2ccccc2Cl)SC1=S do in these assays?
HP1b chromo inh: inconclusive; JMJD2A Tudor: 50.1µM*; G9a block: 35.5µM*; BAZ2B inh: 50.1µM*

Results for CCOCCc1nnc(NC(=O)C(=O)c2cc(C)n(-c3cccc(C)c3)c2C)s1 ?
HP1b chromo inh: 21.2%; JMJD2A Tudor: -32.5%; G9a block: -7.8%[59 µM]; BAZ2B inh: -18.0%

Results for CCCCC1(C)OC(=O)C(=Cc2ccc(N(C)C)cc2)C(=O)O1 (stereo unspecified) ?
HP1b chromo inh: -0.9%; JMJD2A Tudor: -28.9%; G9a block: 3.5%[12.7 µM]; BAZ2B inh: inconclusive; L3MBTL1 inh: -2.5%

How did O=[N+]([O-])c1cccc(C=NNc2ccccc2)c1 do in these assays?
HP1b chromo inh: inconclusive; JMJD2A Tudor: 39.8µM*
